High-throughput results (PubChem)
This is a sample that favours compounds with a hit; in the whole collection about 4.1% have one here.
hcDAF12 agonist: H. contortus DAF-12 nuclear receptor activators, primary screen, cell-based, luminescence, HEK293, lit1-tk-luc reporter; HEK293 hcDAF-12 lit1-tk-luc reporter; 0% DMSO, 100% Δ7-dafachronic acid; activation, % at 6.8 µM; 1.4% of 370,000 active; AID 652067, 2013;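 active means activation above the mean of all tested compounds plus 3 SD, cut at about 5.5% in these data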
DAX1 inh-1: DAX1 (NR0B1) inhibitors, primary screen, cell-based, HEK293, Gal4-DAX1, luciferase luminescence | inhibition, % at 6.75 µM | HEK293 Gal4-DAX1 luciferase reporter | 0.99% of 340,000 active;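 active means inhibition above the mean over all tested compounds plus 3 SD, cut at about 4.2% in these data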;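 further: inhibition shows as a rise in luminescence from relieved DAX1 repression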
Target sequence (P51843 207-470 limits assumed): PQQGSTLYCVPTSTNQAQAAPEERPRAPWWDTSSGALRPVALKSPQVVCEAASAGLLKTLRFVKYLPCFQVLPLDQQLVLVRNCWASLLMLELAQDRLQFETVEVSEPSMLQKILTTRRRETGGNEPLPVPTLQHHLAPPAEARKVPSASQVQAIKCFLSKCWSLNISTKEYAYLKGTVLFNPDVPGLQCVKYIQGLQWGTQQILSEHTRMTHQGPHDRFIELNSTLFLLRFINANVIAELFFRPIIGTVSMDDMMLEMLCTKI
ssDAF-12 act: S. stercoralis DAF-12 nuclear receptor activators, primary screen, cell-based, luminescence, HEK293, GRIP1 co-expression, lit1-tk-luc; Nuclear hormone receptor DAF-12 (Strongyloides stercoralis); activation, % at 6.8 µM; 1% of 370,000 active; HEK293 ssDAF-12/GRIP1 lit1-tk-luc reporter; % of 3 µM dafachronic acid response; AID 652126, 2013;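 active means activation above the mean over all tested compounds plus 3 SD, cut at about 0.9% in these data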
DAX1 inh-2: DAX1 (NR0B1) inhibitors on StAR promoter, primary screen, cell-based, luminescence, SF-1 (NR5A1), full-length DAX-1 | HEK293T StAR-luciferase reporter, SF-1/DAX-1 repression relief | inhibition, % at 6.8 µM | 1.1% of 370,000 active;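 active means inhibition above the mean over all tested compounds plus 3 SD, cut at about 3.6% in these data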;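 further: higher inhibition means more luminescence from relief of DAX-1 repression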
hgDAF12 agonist: H. glycines DAF-12 receptor agonists, primary screen, cell-based, luminescence, HEK293, GAL4 fusion, UAS-luciferase; HEK293 GAL4-hgDAF12 UAS-luciferase reporter, agonist luminescence; normalized to butyrate control; activation, % at 6.8 µM; 1.8% of 370,000 active; AID 687014, 2013;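 active means activation above a cutoff set at the mean of all screened compounds plus 3 SD, cut at about 10% in these data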
Hits are given with their value; – = inactive; · = no result shown.

SMILES | hcDAF12 agonist | DAX1 inh-1 | ssDAF-12 act | DAX1 inh-2 | hgDAF12 agonist
Cc1ccccc1Cn1cc(CN2[C@H](CC(C)C)COc3cc(Br)ccc3S2(=O)=O)nn1 | – | · | – | – | –
CCOC(=O)C1(Cc2ccccc2)CCN(Cc2ccc(C(F)(F)F)cc2)CC1 | – | · | – | – | –
CCCCN1C(=O)N(c2ccc(Cl)cc2)C(C)(O)CC1(C)C (centres undefined) | – | 4.5 | – | – | –
Cc1ccc(S(=O)(=O)N(C)c2ccc(C(=O)NCCc3ccccc3)cc2)cc1 | – | – | 0.9 | – | –
Cc1ccc(Oc2ccc(Cl)cc2NC(=O)c2ccc(F)cc2F)cc1 | – | 6.0 | – | – | –
NC(=S)Nc1nc2ccccc2[nH]c1=O | 5.8 | · | – | – | –
O=C(CNSc1ccc([N+](=O)[O-])cc1[N+](=O)[O-])OCc1ccccc1 | – | · | – | – | –
O=C1c2ccccc2CCc2ccccc21 | – | – | – | – | –
Cc1cccc(-n2nc(C)c3c(C(=O)O)cc(-c4cccs4)nc32)c1 | – | 4.6 | – | – | –
C(=C/c1nccc2c1[nH]c1ccccc12)/c1ccc2c(c1)OCO2 | – | – | – | – | 13
O=C(COc1ccccc1Br)NC1CC1 | – | – | – | – | –
COc1ccc(Nc2oc(-c3ccccc3)nc2C#N)cc1 | – | – | – | – | 10
CCCOc1cccc(C(=O)Nc2ccc(Br)cc2F)c1 | – | – | – | – | 11
C=CCCC(=O)N[C@H]1CC[C@@]23CCCN2C(=O)CCC[C@H]3[C@H]1C | – | · | – | · | –
Cc1cccc(C(=O)Nc2nc3ncccn3c2-c2ccc(F)cc2)c1 | – | · | – | – | –
COc1cccc(-c2nc(-c3ccc4c(c3)NC(=O)CO4)cs2)c1 | – | – | – | – | 10.8
CC(=O)c1coc2c1cc(O)c1ccccc12 | – | – | – | – | –
C=CC[C@@H]1NN2C(=O)[C@@H](CCc3ccccc3)[C@@H]3c4ccccc4C=NN3[C@@H]2c2ccccc21 | – | · | – | – | –
CCOC(=O)c1cccc(NC(=O)c2cc3ccccc3o2)c1 | – | – | – | – | 11
CCOC(=O)C1=C(C(=O)OCC)C2N(Cc3ccc(Br)cc3)c3ccccc3[C@@]23C[C@@H](C(=O)OC)N(S(=O)(=O)c2ccc(C(F)(F)F)cc2)C3=N1 (some centres undefined) | – | · | – | – | –
COc1ccc(-c2coc3cc(O[C@@H]4O[C@H](CO)[C@@H](O)[C@H](O)[C@H]4O)ccc3c2=O)cc1 | – | – | – | – | –
O=C(Nc1ccc2c(c1)OCO2)c1c(F)cccc1F | – | – | – | – | 13
Cc1ccc(NC(=O)c2ccc3c(c2)nnn3C)cc1 | – | – | – | – | –
COc1cccc(-c2ccc3c(N)c(C(=O)NC4CC4)sc3n2)c1 | – | 4.7 | – | – | 11
Cc1ccc(SCC(=O)NNC(=O)c2cncc(Br)c2)cc1 | – | 5.9 | – | – | –
SMILES | hcDAF12 agonist | DAX1 inh-1 | ssDAF-12 act | DAX1 inh-2 | hgDAF12 agonist
CC(=O)c1csc(COc2ccc(Cl)cc2)n1 | – | 9.3 | – | – | –
Cc1cc(C)cc(NC(=O)CSc2nnc(CN3CCOCC3)n2C)c1 | – | 4.4 | – | – | –
FC(F)(F)c1nnc2ccc(NCc3cccnc3)nn12 | – | 7.9 | – | – | –
CCCCN(CCCC)S(=O)(=O)c1ccc(C(=O)Nc2nnc(CSC)o2)cc1 | – | 4.2 | – | – | –
CCCCNC(=O)C[C@@H]1C(=O)N(Cc2ccc(OC)cc2)/C2=C/CCCCC[C@@]21C(=O)OCC | – | · | – | – | –
CN(Cc1cn(Cc2ccccc2)nn1)S(=O)(=O)c1ccccc1Br | – | · | – | – | –
CCCC(=O)Oc1ccc(-c2nccc(C(OC)OC)n2)cc1 | – | 4.3 | – | – | –
COc1ccc(NC(=S)Nc2ccc3nccnc3c2)cc1 | – | – | – | – | 11
Cc1ccc(C(=O)c2cc3ccccc3o2)cc1C | – | – | – | – | 11
CCC1=NN2C(=N)/C(=C\c3cccn3-c3ccc(Br)cc3)C(=O)N=C2S1 | – | 4.7 | – | – | –
COc1cc2c(=O)[nH]c3cc([N+](=O)[O-])ccc3c2cc1[N+](=O)[O-] | – | – | – | – | –
